Calls of active or inactive are those of the source. Unless noted, the rule behind the calls is not given here.
How the values were obtained:
[1] = system: Wnt5a (protein binding on small-molecule microarray); assay: Wnt5a binders on small-molecule microarray, primary screen, biophysical, 635/667 nm fluorescence (AID 1142); conditions: 635 nm fluorescence, higher = more signal;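 note: fluorescence read at 667 nm with signal to noise per printed feature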
[2] = cell viability in Huh7 cells, primary screen, cytotoxicity control for HCV replication inhibitor project, CellTiter-Glo luminescence, basal, 48 h (AID 1143); conditions: Huh7 HCV replicon, higher = more signal, called active from +8 up or from −8 down;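 note: Huh7 hepatoma cells carrying a hepatitis C replication reporter with no stimulus; test concentration not given here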
[3] = P. aeruginosa biofilm formation inhibitors, primary screen, PAO1 strain, BacTiter-Glo luminescence, LB-PBS (AID 1144); conditions: 12 h, higher = more signal
[4] = CREB reporter modulators without forskolin, primary screen, cell-based, PC12, CRE-LacZ reporter, unstimulated (AID 1145); conditions: no forskolin, luminescence, 4.5 h, higher = more signal, called active from +8 up or from −8 down
[5] = CREB reporter modulators under forskolin, primary screen, cell-based, PC12, CRE-LacZ reporter, forskolin-stimulated (AID 1146); conditions: luminescence, 4.5 h, higher = more signal, called active from +8 up or from −8 down;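 note: PC12 cells with 6xCRE LacZ reporter stimulated by forskolin 10 µM; beta-galactosidase reporter signal reflecting CREB driven transcription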
[6] = target: Streptavidin (Streptomyces avidinii) (UniProt P22629); assay: streptavidin binders on small-molecule microarray, primary screen, artefact control for SMM compound annotation, biophysical, 635/667 nm fluorescence (AID 1147); conditions: streptavidin binding, higher = more signal;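 note: signal reflects streptavidin binding to arrayed compounds as a control protein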
Streptavidin (Streptomyces avidinii), sequence (P22629 whole entry, looked up): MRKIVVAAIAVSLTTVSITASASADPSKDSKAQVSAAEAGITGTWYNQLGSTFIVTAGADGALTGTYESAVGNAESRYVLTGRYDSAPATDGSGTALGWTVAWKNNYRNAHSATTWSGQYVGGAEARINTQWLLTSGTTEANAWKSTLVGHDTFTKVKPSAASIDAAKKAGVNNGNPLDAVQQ

[7] = small-molecule binders of probe aInhba, primary screen, biochemical, small-molecule microarray, 635/667 nm fluorescence (AID 1148); conditions: higher = more signal;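 note: score merges 667nm spot fluorescence with signal-to-noise for antibody binding to printed compounds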
[8] = target: Torsin-1A (Homo sapiens) (UniProt O14656); assay: torsin A binders from cell lysate, primary screen, small-molecule microarray, wild-type, 635/667 nm (AID 1149); conditions: COS7 hTOR1A-WT lysate, 635 nm fluorescence, higher = more signal
Torsin-1A (Homo sapiens), sequence (O14656 whole entry, looked up): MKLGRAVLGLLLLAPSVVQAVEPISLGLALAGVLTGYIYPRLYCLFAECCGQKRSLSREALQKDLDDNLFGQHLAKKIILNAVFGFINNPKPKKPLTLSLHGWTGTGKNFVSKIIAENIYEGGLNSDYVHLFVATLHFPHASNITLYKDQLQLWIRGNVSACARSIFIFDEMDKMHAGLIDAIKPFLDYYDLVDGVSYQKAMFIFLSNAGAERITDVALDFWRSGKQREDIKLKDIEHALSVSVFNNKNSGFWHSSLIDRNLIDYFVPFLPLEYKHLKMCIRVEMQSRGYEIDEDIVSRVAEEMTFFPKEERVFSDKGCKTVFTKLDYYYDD

[9] = target: Torsin-1A (Homo sapiens) (UniProt O14656); assay: small-molecule binders of mutant TOR1A in lysate, primary screen, cell lysate, small-molecule microarray, COS7 lysate, 635/667 nm fluorescence (AID 1150); conditions: COS7 hTOR1A mutant lysate, 635 nm fluorescence, higher = more signal;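 note: score pools 667 nm emission and signal to noise measuring lysate protein binding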
[10] = system: Sonic hedgehog protein (Shh); assay: small-molecule binders of Shh protein, primary screen, biochemical, small-molecule microarray, 635/667 nm fluorescence (AID 1151); conditions: small-molecule microarray binding, 635 nm fluorescence; higher = more signal;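 note: Shh protein binding to compounds spotted on small-molecule microarray slides; score combines spot fluorescence intensity with signal-to-noise across triplicate slides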
[11] = E. coli DRC41 culture turbidity changes, primary screen, E. coli filamentation inducer project, strain DRC41, OD650, 48 h (AID 1152);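 note: E. coli MC1000 strain DRC41 lacking acrAB efflux pump and sulA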; conditions: E. coli DRC41 (acrAB sulA), higher = more signal, called active from +8 up or from −8 down
[12] = small-molecule binders of probe aLefty1, primary screen, biochemical, small-molecule microarray, 635/667 nm fluorescence (AID 1153); conditions: higher = more signal;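 note: score merges spot fluorescence with signal-to-noise ratio from the scanned slide images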
[13] = PSAC antagonists in infected red cells, primary screen, cell-based, P. falciparum Indochina, OD700, 1 h (AID 1154); conditions: P. falciparum Indochina infected RBC osmotic lysis, higher = more signal, called active from +8 up or from −8 down
[14] = PSAC antagonists in infected red cells, primary screen, cell-based, P. falciparum Indochina, OD700, 2 h (AID 1155);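 note: lysis reports solute entry through the parasite surface anion channel PSAC; channel blockers reduce lysis of infected cells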; conditions: P. falciparum Indochina infected erythrocytes, osmotic lysis OD700; higher = more signal, called active from +8 up or from −8 down
[15] = osmotic lysis modulators in infected erythrocytes, primary screen, PSAC antagonist project, cell-based, P. falciparum Indochina, OD700, 3 h (AID 1156); conditions: higher = more signal, called active from +8 up or from −8 down
[16] = PSAC antagonists in infected red cells, primary screen, cell-based, P. falciparum Indochina, OD700, 18 h (AID 1157); conditions: P. falciparum Indochina infected erythrocytes, osmotic lysis OD700, 18 h; higher = more signal, called active from +8 up or from −8 down
[17] = modulators of S6 phosphorylation in cells, primary screen, cell-based, A549, cytoblot, luminescence, serum-stimulated (AID 1158); conditions: A549 phospho-S6 cytoblot, 5 h, higher = more signal;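 note: serum-stimulated A549 lung adenocarcinoma cells; signal is phosphorylated S6 detected by cytoblot immunostaining with HRP secondary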
[18] = target: NADPH oxidase 2 (Homo sapiens) (UniProt P04839); assay: NOX2-dependent H2O2 signal modulators, primary screen, NOX inhibitor project, cell-based, HEK293-NOX2, PMA-stimulated, Amplex Red fluorescence (AID 1159); conditions: 45 min, higher = more signal, called active from +8 up or from −8 down; note: test concentration not given here
NADPH oxidase 2 (Homo sapiens), sequence (P04839 whole entry, looked up): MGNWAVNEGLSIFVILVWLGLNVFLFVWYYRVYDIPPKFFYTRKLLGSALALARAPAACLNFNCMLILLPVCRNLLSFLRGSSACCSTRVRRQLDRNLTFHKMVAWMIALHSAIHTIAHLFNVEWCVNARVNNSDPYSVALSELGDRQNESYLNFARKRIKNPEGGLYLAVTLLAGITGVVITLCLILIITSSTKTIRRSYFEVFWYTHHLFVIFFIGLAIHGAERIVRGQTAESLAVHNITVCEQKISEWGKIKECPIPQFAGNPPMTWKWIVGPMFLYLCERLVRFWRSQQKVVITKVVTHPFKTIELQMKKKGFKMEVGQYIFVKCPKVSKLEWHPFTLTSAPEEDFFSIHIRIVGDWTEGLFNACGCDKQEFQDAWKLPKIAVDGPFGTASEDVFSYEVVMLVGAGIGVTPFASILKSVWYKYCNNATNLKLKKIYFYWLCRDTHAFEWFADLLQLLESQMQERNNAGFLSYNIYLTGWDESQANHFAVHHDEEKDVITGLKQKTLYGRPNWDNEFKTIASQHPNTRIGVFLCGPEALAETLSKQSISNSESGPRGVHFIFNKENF

[19] = target: NADPH oxidase 4 (Homo sapiens) (UniProt Q9NPH5); assay: NOX4-dependent H2O2 signal modulators, primary screen, NOX inhibitor project, cell-based, HEK293-NOX4, tetracycline-induced, Amplex Red fluorescence (AID 1160); conditions: 45 min, higher = more signal, called active from +8 up or from −8 down
NADPH oxidase 4 (Homo sapiens), sequence (Q9NPH5 whole entry, looked up): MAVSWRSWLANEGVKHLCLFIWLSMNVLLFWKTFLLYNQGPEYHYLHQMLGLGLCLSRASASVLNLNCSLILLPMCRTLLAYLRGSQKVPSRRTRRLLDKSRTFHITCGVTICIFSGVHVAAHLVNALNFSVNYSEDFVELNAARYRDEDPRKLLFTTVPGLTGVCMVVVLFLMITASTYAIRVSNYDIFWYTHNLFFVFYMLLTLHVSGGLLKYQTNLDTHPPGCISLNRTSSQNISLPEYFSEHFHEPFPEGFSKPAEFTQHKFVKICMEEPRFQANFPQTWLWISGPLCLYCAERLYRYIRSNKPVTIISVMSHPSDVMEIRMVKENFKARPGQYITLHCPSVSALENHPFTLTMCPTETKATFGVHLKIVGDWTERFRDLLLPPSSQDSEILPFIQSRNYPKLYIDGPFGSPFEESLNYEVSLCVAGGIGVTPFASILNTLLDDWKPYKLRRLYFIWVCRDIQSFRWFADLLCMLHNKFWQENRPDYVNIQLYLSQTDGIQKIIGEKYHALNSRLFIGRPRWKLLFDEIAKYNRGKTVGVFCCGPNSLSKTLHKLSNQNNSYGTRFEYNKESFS

[20] = target: NADPH oxidase 5 (Homo sapiens) (UniProt Q96PH1); assay: NOX5-dependent H2O2 signal modulators, primary screen, NOX inhibitor project, cell-based, HEK293-NOX5, Amplex Red fluorescence (AID 1161); conditions: HEK293-NOX5, ionomycin, 45 min, higher = more signal
NADPH oxidase 5 (Homo sapiens), sequence (Q96PH1 whole entry, looked up): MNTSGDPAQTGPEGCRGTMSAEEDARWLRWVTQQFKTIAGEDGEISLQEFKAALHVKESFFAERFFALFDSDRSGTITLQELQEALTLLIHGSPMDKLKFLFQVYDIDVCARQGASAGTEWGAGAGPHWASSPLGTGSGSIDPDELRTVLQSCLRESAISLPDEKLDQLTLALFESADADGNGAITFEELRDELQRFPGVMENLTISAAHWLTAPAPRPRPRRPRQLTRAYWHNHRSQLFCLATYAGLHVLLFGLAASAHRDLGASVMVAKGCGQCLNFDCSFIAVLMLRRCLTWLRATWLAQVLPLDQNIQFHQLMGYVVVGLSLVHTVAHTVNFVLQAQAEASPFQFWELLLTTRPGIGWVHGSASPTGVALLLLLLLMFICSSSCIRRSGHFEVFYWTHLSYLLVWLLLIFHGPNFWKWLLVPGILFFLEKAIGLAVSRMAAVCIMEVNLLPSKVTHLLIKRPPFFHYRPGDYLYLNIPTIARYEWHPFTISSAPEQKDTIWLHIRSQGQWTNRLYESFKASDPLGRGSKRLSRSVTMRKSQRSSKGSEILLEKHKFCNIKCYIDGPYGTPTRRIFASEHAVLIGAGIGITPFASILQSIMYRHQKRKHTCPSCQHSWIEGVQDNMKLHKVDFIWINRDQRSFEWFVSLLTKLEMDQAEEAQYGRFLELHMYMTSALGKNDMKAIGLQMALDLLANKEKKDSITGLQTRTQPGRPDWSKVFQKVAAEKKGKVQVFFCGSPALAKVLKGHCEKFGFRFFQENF

Row | SMILES | composite z-score [1] | z-score [2] | z-score [3] | z-score [4] | z-score [5] | composite z-score [6] | composite z-score [7] | composite z-score [8] | composite z-score [9] | composite z-score [10] | z-score [11] | composite z-score [12] | z-score [13] | z-score [14] | z-score [15] | z-score [16] | z-score [17] | z-score [18] | z-score [19] | z-score [20]
1 | Cc1cc2c(nc1C)CCCCN2CC(C)ON=C1[C@H]2CCn3c(=O)n(-c4ccccc4)c(=O)n3[C@H]2[C@H](O)[C@@H]2O[C@H]12 (stereo not given in full) | 0.384 | -0.299 (inactive) | 0.888 (inactive) | -1.21 (inactive) | -0.379 (inactive) | -0.251 | -0.125 | -0.0459 | -0.136 | 0.829 | 1.03 (inactive) | -0.0536 | 0.683 (inactive) | 0.0165 (inactive) | 0.417 (inactive) | 0.122 (inactive) | 0.0162 | -1.86 (inactive) | -0.0659 (inactive) | 0.168
2 | C=C(C)C(=O)OCC1CN2[C@@H](CC[C@@H](C)[C@@H]2c2ccc(Br)cc2)C(=O)O1 (stereo not given in full) | 0.192 | -0.295 (inactive) | 1.34 (inactive) | 1.91 (inactive) | -0.0828 (inactive) | 0.33 | -0.0627 | -0.2 | 1.13 | 0.486 | -0.949 (inactive) | 0.183 | 3.23 (inactive) | 0.672 (inactive) | 0.189 (inactive) | 0.491 (inactive) | -0.48 | -0.0685 (inactive) | -0.149 (inactive) | -0.475
3 | COC(=O)[C@H](C)NC(=O)CCC1CC(OC(=O)NCc2cccc3ccccc23)CC2(CCCC(COC(=O)NCC(c3ccccc3)c3ccccc3)O2)O1 (stereo not given in full) | 0.345 | -0.145 (inactive) | -0.155 (inactive) | -0.437 (inactive) | 2.17 (inactive) | -0.244 | -0.11 | 0.113 | 0.452 | 0.759 | 0.223 (inactive) | -0.0562 | -0.228 (inactive) | -0.0825 (inactive) | -1.34 (inactive) | -0.242 (inactive) | 0.863 | -0.121 (inactive) | 1.09 (inactive) | 1.47
4 | COc1cccc([C@H]2Oc3ccc(OC)cc3C(=NOC[C@@H](O)[C@H]3O[C@@H]4OC(C)(C)O[C@@H]4[C@H]3O)[C@@H]2O)c1 | 0.205 | -2.83 (inactive) | 1.12 (inactive) | 2.02 (inactive) | 0.0487 (inactive) | -0.311 | -0.105 | 0.0929 | 0.339 | 0.303 | -0.0985 (inactive) | -0.387 | 5.05 (inactive) | 0.458 (inactive) | -0.128 (inactive) | 0.537 (inactive) | -0.512 | -0.895 (inactive) | -0.776 (inactive) | -0.23
5 | COC(=O)CC=C[C@@H](C)[C@@H](C=NOCC[C@@H]1C=C[C@H](OC(C)=O)[C@@H](COC(C)=O)O1)NS(=O)(=O)c1ccc(C)cc1 | 0.146 | 0.415 (inactive) | 0.493 (inactive) | 1.28 (inactive) | 0.378 (inactive) | -0.376 | -0.0523 | 1.14 | 1.44 | 0.554 | 0.385 (inactive) | 0.212 | 0.944 (inactive) | 0.107 (inactive) | -0.113 (inactive) | 0.196 (inactive) | -0.879 | 0.174 (inactive) | 0.911 (inactive) | -0.075
6 | CCOC(=O)[C@H](CC(C)C)NC(=O)CCC1CC(OC(=O)NCc2cccc3ccccc23)CC2(CCCC(COC(=O)NCc3ccncc3)O2)O1 (stereo not given in full) | -0.0656 | -0.905 (inactive) | -0.243 (inactive) | 0.562 (inactive) | 0.633 (inactive) | 0.629 | 0.0074 | 0.126 | 0.565 | 1.25 | 0.432 (inactive) | -0.142 | 7.59 (inactive) | 1.02 (inactive) | -0.416 (inactive) | 0.42 (inactive) | 0.351 | 0.402 (inactive) | 0.142 (inactive) | 0.365
7 | O=C1CCCC=C1C(O)CCOC(c1ccccc1)(c1ccccc1)c1ccccc1 (stereo not given) | -0.263 | -1.32 (inactive) | 1.33 (inactive) | -0.344 (inactive) | 1.57 (inactive) | -0.328 | -0.128 | -0.981 | -0.0854 | 0.489 | -1.03 (inactive) | -0.0969 | 1.52 (inactive) | -0.349 (inactive) | -0.205 (inactive) | -0.217 (inactive) | -0.0632 | 1.69 (inactive) | -1.48 (inactive) | -0.832
8 | O=C(NN=C1C[C@@H](O)[C@@H](O)[C@@H]2[C@@H]3C(=O)N(C4CCCCC4)C(=O)[C@@H]3CC[C@H]12)OCc1ccccc1 | 0.476 | 0.0552 (inactive) | -0.19 (inactive) | 0.338 (inactive) | -0.0351 (inactive) | 0.0049 | -0.082 | 0.118 | 0.416 | -0.554 | -0.898 (inactive) | 0.0721 | 7.54 (inactive) | 0.844 (inactive) | 0.522 (inactive) | 0.551 (inactive) | 0.0279 | -0.0856 (inactive) | -1.85 (inactive) | -0.671
9 | CCOC(=O)NN=C1C[C@@H](O)[C@@H](O)[C@@H]2[C@@H]3C(=O)N(c4ccc(F)cc4F)C(=O)[C@@H]3CC[C@@H]12 | 0.0054 | 0.176 (inactive) | 0.449 (inactive) | -0.0211 (inactive) | 0.34 (inactive) | 0.309 | -0.016 | 0.308 | 0.12 | 0.219 | -0.588 (inactive) | 0.197 | 1.73 (inactive) | 0.719 (inactive) | 0.171 (inactive) | 0.0581 (inactive) | -0.561 | 0.992 (inactive) | 0.605 (inactive) | -0.407
